The structures appear in SMILES notation. This is part of a sample that, as a whole, favours compounds with a hit. Of some 83,000 tested, about 20% had one in any assay.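 Results are percent growth after 48 hours of single-concentration exposure. 100 means growth as in untreated cells, lower positive values show inhibition; negative values down to -100 show cell death.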 Unmarked numbers belong to inactive results. The source made the active and inactive calls. The calls were made as follows: active = growth percent below 10; inactive = the rest.

Here are results for 34 molecules from PubChem BioAssay (NCI).

For this assay, the system named is OVCAR-5 ovarian. The experiment in a line: NCI-60 one-dose screen, 48 h (100 = growth as untreated, 0 = no growth, -100 = all killed). To be noted: 10 µM.
As to `CN1CCN(c2ccc(Nc3nc(N4CCN(S(=O)(=O)c5ccc(F)cc5)CC4)c4sccc4n3)cc2)CC1`, the growth was -96.8% (active).
Next, `CCCCCc1ccc(S(=O)(=O)Nc2cc(-c3csc(N(C)C(C)=O)n3)ccc2N2CCN(C)CC2)cc1`: 68%; `CN1CCN(c2ccc(Nc3nc(NCCCNC(=O)C4CCCCC4)c4sccc4n3)cc2)CC1`: 67.3%; `N[C@@H](CSSC[C@H](N)C(=O)Nc1ccc(OCC2CCCC2)cc1)C(=O)Nc1ccc(OCC2CCCC2)cc1`: -100% (active).
For `COc1ccc2nc(Cl)c(-c3cc(-c4ccccc4)nc(=O)[nH]3)cc2c1` the value was 93.1%; for `O=C(Nc1ccc(OCc2ccccc2)cc1)Nc1ccc(Cl)c(C(F)(F)F)c1`, 18.5%.
For the molecule `COc1ccc2[nH]c(O)c(N=NC(=O)COc3ccc(NC(=O)Nc4ccc(Cl)cc4)cc3)c2c1`, the growth is 48%.
Next, `Cc1cc2c(c(O)c1Br)-c1ncoc1C(=O)[C@]1(C)CC[C@H](C(C)C)[C@H]21`: 73.2%; `CCN1CCN(c2ccc(NC(=O)Nc3ccc4c(c3F)CCN4c3ccnc(C(=O)NC)c3)cc2C(F)(F)F)CC1`: 57.5%.
`O=C1Nc2ccc(F)cc2/C1=C/c1cccc(OCc2ccccc2)c1`: the growth was 66%.
Next, `Cc1ccc(NC(=O)c2ccc(-n3c(=O)[nH]c4ccccc4c3=O)cc2)cc1`: 106%; `O=C(Nc1ccncc1)c1ccc(-n2c(=O)[nH]c3ccccc3c2=O)cc1`: 100%.
As for `Cc1ccc(-c2cc(-c3cc4ccccc4nc3Cl)[nH]c(=S)n2)cc1`, the growth is 87%.
Next, `O=C(c1ccc(Cl)cc1)C1[C@H](c2ccc(Br)cc2)[C@@H](c2ccccc2)NC12C(=O)Nc1ccc(Cl)cc12` (some centres undefined): -89.5% (active); `O=C(O)CCCCCCCCCCN1C(=O)/C(=C/c2cnc(-c3ccc(Cl)cc3)s2)SC1=S`: 56.9%; `CN1CCN(c2ccc(Nc3nc(N4CCN(S(=O)(=O)c5ccc(Cl)cc5)CC4)c4sccc4n3)cc2)CC1`: -80.9% (active).
For `CN1CCN(c2ccc(C(=O)/C=C/c3cc(Br)ccc3F)cc2)CC1` the value was 135%.
`O=c1nc(-c2ccccc2)cc(-c2cc3ccccc3nc2Cl)[nH]1`: the growth is 40.9%.
Next, `CC1=C2C(=C[C@@](C)(CO)[C@@H]2O)/C(=N\N)[C@](C)(O)C12CC2`: -42.8% (active).
Turning to `O=C(c1ccc(O)cc1)C1[C@H](c2ccc(Br)cc2)[C@@H](c2ccccc2)NC12C(=O)Nc1ccc(Br)cc12` (some centres undefined), the growth is -4.82% (active).
Next, `COc1ccc(C=CC(=O)c2ccc(-n3c(C)nc4c(cnn4-c4ccccc4)c3=O)cc2)cc1`: 111%; `O=C(c1ccc(O)cc1)C1[C@H](c2ccccc2Br)[C@@H](c2ccccc2)NC12C(=O)Nc1ccc(Cl)cc12` (some centres undefined): -2.71% (active); `O=C(c1ccccc1)n1ccc(-c2cc3cc(Br)ccc3oc2=O)n1`: 34.6%.
For `C#Cc1ccc(S(=O)(=O)Nc2cccc(-c3csc(NC(C)=O)n3)c2)cc1` the value was 101%; for `O=C(N/N=C/c1ccc(-c2cccc([N+](=O)[O-])c2)o1)c1[nH]c2ccc(Br)cc2c1-c1ccccc1`, 23.3%; for `O=C(Nc1nc2ccc([N+](=O)[O-])cc2s1)Nc1cc(Cl)ccc1I`, 15.1%.
As for `C=C(c1ccc(OC)c(N)c1)c1cc(C)nc2ccccc12`, the growth is 26.3%.
For `CNC(=O)c1cccc(N2CCc3c2ccc(NC(=O)Nc2ccc(N4CCN(C)CC4)c(C(F)(F)F)c2)c3F)c1` the value was -85.1% (active); for `COc1ccc([C@H]2C(C(=O)c3ccc(Cl)cc3)C3(N[C@@H]2c2ccccc2)C(=O)Nc2ccc(Br)cc23)cc1` (some centres undefined), -20% (active).
For `CN1CCN(Cc2ccc(C(=O)Nc3cccc(Nc4ccc5cc(O)ccc5n4)c3)cc2C(F)(F)F)CC1`, the growth is -25% (active).
On to `Brc1ccc(/C=N/Nc2ncnc3sc4c(c23)CCN(Cc2ccccc2)C4)cc1`, for which the growth was 99.9%.
Regarding `COc1ccc(C(C)=C(c2ccc(OCCCN(C)C)cc2)c2ccc(OCCCN(C)C)cc2)cc1`, the growth was -100% (active).
For `C=C(C)[C@@H]1CC[C@]2(C(=O)OC)CC[C@]3(C)[C@H](CC[C@@H]4[C@@]5(C)CC[C@H](N)C(C)(C)[C@@H]5CC[C@]43C)[C@@H]12` the value was -100% (active).
For `CS(=O)(=O)Nc1ccc(-c2ccc3c(c2)ncn3-c2ccc(NC(=O)Nc3ccc(Br)cc3)cc2)cc1` the value was 20.1%.
